HTT aggregate: inhibitors of mutant huntingtin aggregate formation in PC12 cells | PC12 HttQ103-GFP aggregates, Acumen cytometry, 40 h | actives 1.1% (n = 220,000) | Potency, µM (doses to about 46.1 µM), inactives show at the highest dose activity change, negative = inhibition, hits mostly inhibitors; also: potency is read from the fitted curve at half-maximal effect; % is scaled to controls: 0 for no effect and ±100 for the full control effect; nearly all actives have a fitted effect of over 60% in size
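Using laser scanning cytometry, GFP-positive aggregates were counted after lysis of PC12 cells induced with 100 nM tebufenozide to express HTT exon 1 Q103–GFP. Compounds were tested in titration.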
PKM2 act: activators of human pyruvate kinase M2. P14618. purified PKM2, Kinase-Glo ATP luminescence, activation; response scale: 0% is enzyme alone, no compound. Potency, µM (top dose mostly 57.5 µM), inactives show at the highest dose activation, actives largely listed as activators. actives 0.34% (n = 260,000); also: potency is read from the fitted curve at half-maximal effect; % is scaled to controls: 0 for no effect and ±100 for the full control effect; nearly all actives have a fitted effect of over 55% in size
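ATP formation by purified human PK-M2, quantified via coupled luciferase luminescence after 1 h at room temperature with 0.1 mM ADP and 0.5 mM PEP final.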
HTT cytoprotect: Huntington cell model cytoprotection by ATP luminescence | PC12 HTT-Q103 induced, cytoprotection, ATP luminescence, 40 h | Potency, µM (top dose mostly 56.4 µM), inactives show cytoprotection (ATP increase), actives largely listed as activators | actives 0.14% (n = 230,000); also: potency is read from the fitted curve at half-maximal effect; % of control where 0% means no effect; nearly all actives have a fitted effect of over 45% in size
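Compounds were screened for protection of PC12 cells against cell death after tebufenozide induction (100 nM final) of mutant Huntingtin exon 1 (Q103) fused to GFP.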
aGal spleen mod: inhibitors or activators of human alpha-galactosidase in spleen homogenate. P06280. human spleen homogenate, 4MU-alpha-Gal fluorescence, 40 min. Potency, µM (series often up to 80 µM), for inactives: at the top dose activity change, negative = inhibition, hits mostly inhibitors. actives 0.008% (n = 240,000). AID 2107;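 also: potency is read from the fitted curve at half-maximal effect; 0% = enzyme with vehicle and -100% = no enzyme basal signal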
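Human spleen homogenate (1 ug) as enzyme source, 4-methylumbelliferyl-alpha-D-galactopyranoside 1 mM final, citrate/phosphate pH 5.0 with 0.01% Tween-20. Compounds 40 min at 37C, NaOH/glycine stop; fluorescence Ex 365/Em 440, Hill-fit AC50.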
GLA inh pH 4.5: blocks human alpha-galactosidase A at pH 4.5; P06280; purified enzyme, 4-MU-alpha-Gal fluorescence, pH 4.5; activity change, negative = inhibition, % at 105 µM; 230,000 tested, under 10 active; AID 1467;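 also: 0% = full activity with enzyme and -100% = basal without enzyme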
Target sequence (P06280 whole entry, looked up): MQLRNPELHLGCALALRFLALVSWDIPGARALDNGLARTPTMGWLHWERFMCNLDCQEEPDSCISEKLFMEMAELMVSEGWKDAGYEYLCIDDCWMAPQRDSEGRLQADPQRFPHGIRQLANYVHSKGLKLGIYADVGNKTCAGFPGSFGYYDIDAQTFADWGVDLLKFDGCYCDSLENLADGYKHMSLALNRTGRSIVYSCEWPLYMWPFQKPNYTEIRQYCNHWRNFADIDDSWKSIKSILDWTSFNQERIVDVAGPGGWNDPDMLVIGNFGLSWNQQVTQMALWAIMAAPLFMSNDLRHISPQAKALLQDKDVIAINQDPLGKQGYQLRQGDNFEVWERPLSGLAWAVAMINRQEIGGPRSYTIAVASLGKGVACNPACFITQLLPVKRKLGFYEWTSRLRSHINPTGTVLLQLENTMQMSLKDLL
* marks the source's active call; other numbers are inactive results; ? = inconclusive; / = no result given; ! = not active in a repeat; [ ] = dose if it differs, or a comment. Shown are actives, neighbours in structure and some others; about 1.2% of the full set was active somewhere. Calls follow the shape of the dose curve; as a rule, active = well fitted curve in the direction sought with a large enough effect; inconclusive = small, poorly fitted or top-dose-only effect, or another doubt; inactive = no such curve, though single readings can be large; an effect the other way counts as inactive or inconclusive.

SMILES | HTT aggregate | PKM2 act | HTT cytoprotect | aGal spleen mod | GLA inh pH 4.5
c1ccc(-c2cn(-c3ccccc3)c3[n+]2CCCS3)cc1 | -0.4%[9.22 µM] | -1.3% | 11.8%[10 µM] | 1.1% | -6.6
N/C(CC/C(N)=N/O)=N\O | / | / | -4.1%[10 µM] | / | /
CN1CCCC2(CCN(C(=O)c3cnccn3)CC2)C1 | / | / | -8.2% | -1.3% | /
O=C1OCCC1N(C(=O)C1CC1)c1cccc(Cl)c1 (configuration not stated) | / | / | / | -1.7% | /
CC(C)OC(=O)NCCOC(=O)Nc1cccc(Cl)c1 | 11.2µM* | -0.3% | 21.7%[10 µM] | -1.3% | -0.5
C=CCn1c(COc2ccccc2)nnc1SCC(=O)N/N=C/c1ccc(C)cc1 | 9.0% | -0.1% | -3.5% | -18.7% | 6.5
CC(C)(C)C(=O)Nc1ccc(C(=O)N/N=C/c2ccccc2OC(=O)c2ccc(Cl)cc2)cc1 | ? | -15.8% | -88.1%[10 µM] | 10.9% | 8.7
O=C(/C=C/c1ccco1)NCC(=O)N/N=C/c1ccc(Cl)cc1 | 46.5% | -32.3% | / | 3.9% | -4.0
Cn1nnnc1SCCNCc1ccccc1OCc1ccc(Cl)cc1 | -5.6% | -1.9% | -3.0%[10 µM] | 4.2% | 2.6
O=C(COC(=O)CCc1nc2ccccc2n1-c1ccccc1)Nc1ccc(N2CCCCC2)cc1 | -1.4% | 0.0% | 3.16µM* | -0.9% | -18.8
N#Cc1c(NC(=O)C2CC(c3ccccc3Cl)=NO2)sc2c1CCC2 (configuration not stated) | 24.9% | 2.2% | 2.6% | 5.8% | -0.7
Cn1cc(C(=O)c2ccc(Cl)cc2Cl)cc1C(=O)N/N=C(\N)COc1ccc(F)cc1 | 17.8µM* | 5.2% | -60.9% | 1.4% | -4.1
COc1cc(/C=N/NC(=O)c2cccc([N+](=O)[O-])c2)cc(OC)c1O | -3.1% | 9.7% | -32.7% | -2.2% | -5.3
O=[N+]([O-])c1ccc(C[n+]2cccc3c4ccccc4ccc32)cc1 | 17.0% | -0.1% | ? | 0.4% | 6.8
CCC(=O)OC1C(N(C)C)CC(C)O[C@H]1O[C@H]1[C@H](C)[C@@H](O[C@H]2CC(OC)[C@@H](O)C(C)O2)[C@H](C)C(=O)O[C@@H](CC)[C@](C)(O)[C@@H](O)[C@H](C)C(=O)[C@@H](C)C[C@]1(C)O (some centres not stated) | 5.5% | / | 0.2% | / | /
CC(=O)c1cccc(NC(=O)Nc2cccnc2)c1 | 7.94µM* | -8.7% | 10.1%[0.074 µM] | -4.5% | 5.2
CC(C)=N[C@H](C(=O)O)C(C)(C)S | / | / | -2.6%[10 µM] | / | /
CCOC(=O)Cn1cnc2c(nnn2-c2ccccc2)c1=O | / | 0.0% | / | / | /
CC(=O)N1CCC2(CC1)CCN(C(=O)Nc1cccc(C#N)c1)CC2 | / | / | ? | 1.8% | /
O=C(C[n+]1cc(-c2ccccc2)n2c1CCCCC2)c1ccc(Cl)cc1 | ? | -3.3% | 2.6%[1.9 µM] | 5.7% | 7.0
COC(=O)c1c(-c2cccc3ccccc23)csc1NC(=O)Cc1ccc(OC)c(OC)c1 | 12.6µM* | -2.2% | 3.2%[10 µM] | -1.2% | -1.4
CCO | / | / | -7.5% | 1.3% | /
CCOc1ccc(-c2csc(/C(C#N)=C\c3ccc(O)c([N+](=O)[O-])c3)n2)cc1 | 7.94µM* | -1.4% | 17.7%[10 µM] | -1.5% | -15.9
OCCCc1nc2n(n1)C(c1cccs1)C=C(c1ccc(Br)cc1)N2 (configuration not stated) | 11.2µM* | -5.7% | -27.7%[10 µM] | 9.6% | 5.2
CC(=O)Nc1sc(N/N=C/c2ccc(O)cc2)nc1-c1ccc(C)cc1 | 2.5%[9.22 µM] | 17.8µM* | -13.4%[10 µM] | 2.5% | 0.0
SMILES | HTT aggregate | PKM2 act | HTT cytoprotect | aGal spleen mod | GLA inh pH 4.5
COc1cccc(/C=N/NC(=O)C[n+]2ccccc2)c1O | 10.9% | 5.5% | 10.2%[10 µM] | -0.2% | -3.8
CN(C)S(=O)(=O)c1ccc(N2CCN(S(=O)(=O)c3ccc(F)cc3)CC2)c(Cl)c1 | 10µM* | 7.6% | -22.4%[10 µM] | 4.3% | -16.1
Cn1c(=O)c(=O)n(C)c2cc(S(=O)(=O)N3CCc4ccccc43)ccc21 | -19.4% | 2µM* | -4.6% | -5.7% | 4.3
C=C1CCC2C(CC2(C)C)C(=C)CC/C1=N/O (configuration not stated) | / | / | / | 7.4% | 1.3
CC1CCCCC1n1c(=S)[nH]c2ccccc2c1=O (configuration not stated) | 20µM* | 9.1% | -2.0%[0.074 µM] | 5.3% | -19.0
N=C(N)SCc1cc(Cl)cc(Cl)c1O | / | / | 6.6%[10 µM] | / | /
Cc1ccccc1Nc1oc(-c2ccccc2)nc1CCc1ccccc1 | / | / | -12.2% | -4.6% | -2.3
NC(=O)c1cc2ccc(O)cc2oc1=Nc1ccccc1 | 7.08µM* | -15.4% | -20.6% | ? | 18.6
O=C(Nc1ccc(Cl)c(Cl)c1)OCc1cncs1 | 11.2µM* | -4.1% | 6.2% | 12.0% | 0.1
CCCCCCCCCCCCCCCC[n+]1cccc2ccccc21 | 7.94µM* | 2.5% | -5.1%[10 µM] | -2.3% | -2.7
O=S(=O)(c1cccc2cnccc12)N1CCCNCC1 | 12.6µM*! | 3.6% | ? | 1.1% | 3.8
O=C(O)C1CCC[C@@H]2[C@@H]3CC(CN12)[C@@H]1CCCCN1C3 (some centres not stated) | / | / | 22.7% | 4.6% | -22.2
COc1ccc(S(=O)(=O)N2CCN(C(=S)NCCc3ccccc3)CC2)cc1 | / | 0.3% | / | / | /
COC(=O)c1ccc(C(NC(=O)OCc2ccccc2)/C(I)=C/[C@@H](C)C(=O)NCc2ccc(C)o2)cc1 (some centres not stated) | / | 14.1µM* | 5.9% | -1.0% | -9.1
COCCOc1nc2c(c(=O)n(C)c(=O)n2C)n1Cc1cccc(OC)c1 | 8.91µM* | 0.9% | 9.5% | -2.7% | 3.8
Cc1noc(C)c1C(=O)N1CCC2(CCN(Cc3cc(C(F)(F)F)cc(C(F)(F)F)c3)CC2)CC1 | / | / | -31.9% | -8.8% | /
C=C1CC[C@@H]2O[C@@]2(C)CC[C@H]2[C@H]1CC2(C)C | / | / | 2.1%[1.9 µM] | 1.1% | 0.0
O=C(COC(=O)/C=C/c1cccs1)Nc1nc(-c2ccccc2)cs1 | 11.3% | -5.6% | / | 3.9% | 2.1
COc1ccc2nc(Sc3c([N+](=O)[O-])nc(C)n3Cc3ccccc3)[nH]c2c1 | / | 2.0% | 12.6µM* | -13.1% | 7.6
